{"source": "PubChem BioAssay AID588674", "about": "(Broad Institute, 2011)", "note": "About 1,800 (0.5%) of roughly 360,000 compounds were called active.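 Rule for the calls: active = mean inhibition of at least 75% with every replicate also reaching 75%; inconclusive = mean inhibition at least 75% but some replicate below; inactive = mean inhibition below 75%.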 This excerpt belongs to a sample that is enriched for actives."}
{"test": "reduction of Shn3 3'UTR firefly luciferase signal, primary screen, Schnurri-3 inhibitor project, cell-based, Clone20 osteoblasts, set 2 (AID 588674);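 note: 0% = median of neutral control wells and 100% = pilot-screen positive control compound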", "conditions": "Clone20 osteoblast Shn3 3'UTR firefly luciferase, 24 h; at 12.5 µM; hits give high values"}
{"compound": "Cc1ccc(NC(=O)CN(C)CC(=O)Nc2cccc(F)c2)cc1[N+](=O)[O-]", "inhibition": "90.8% (active)"}
{"compound": "NC(=O)C1CCN(Cc2nc3c(Br)cc(Br)cc3c(=O)[nH]2)CC1", "inhibition": "9.29% (inactive)"}
{"compound": "CN(C)CCNC(=O)c1ccc(Cl)c2cc3ccccc3nc12", "inhibition": "94.1% (active)"}
{"compound": "CC1CC(NC(=S)N(C)C)CC(C)(C)C1", "note": "(configuration not stated)", "inhibition": "-11.6% (inactive)"}
{"compound": "Cc1cc2cc3n(c2nn1)N=C(Cl)CC3", "inhibition": "15.8% (inactive)"}
{"compound": "COc1ccc(CN2CCCC(CNC(=O)c3ccc(F)cc3)C2)cc1OC", "note": "(configuration not stated)", "inhibition": "3.62% (inactive)"}
{"compound": "O=C(CCS(=O)(=O)c1ccccc1)NC1CCCC1", "inhibition": "-23.2% (inactive)"}
{"compound": "C=CCn1c(Oc2ccc(C(=O)OC)cc2)nc2c1c(=O)n(C)c(=O)n2C", "inhibition": "21% (inactive)"}
{"compound": "O=C(NNc1ccccc1Cl)C(O)(c1cccc(C(F)(F)F)c1)c1cccc(C(F)(F)F)c1", "inhibition": "20.3% (inactive)"}
{"compound": "Cn1c(=O)c2c(ncn2CC(COCc2ccccc2Cl)OCc2ccccc2Cl)n(C)c1=O", "note": "(configuration not stated)", "inhibition": "13% (inactive)"}
{"compound": "Cc1ccc(Cc2c(-c3ccco3)nc3ccc(Cl)cn23)cc1", "inhibition": "2.12% (inactive)"}
{"compound": "Cc1ccccc1C(=O)N1CCN(c2ccc(NC(=O)c3cccs3)cc2)CC1", "inhibition": "23.5% (inactive)"}
{"compound": "Cc1c(CC(=O)NCC(=O)NCC(=O)O)c(=O)oc2cc3oc4c(c3cc12)CCCC4", "inhibition": "-25.9% (inactive)"}
{"compound": "O=C(N/N=C/c1ccccc1O)C1CCCC1", "inhibition": "26.7% (inactive)"}
{"compound": "N#Cc1c(NC(=O)c2ccc(N3CCOCC3)c([N+](=O)[O-])c2)sc2c1CCCC2", "inhibition": "12% (inactive)"}
{"compound": "Cc1nc2ccccc2cc1OCc1ccc(F)cc1", "inhibition": "85.8% (active)"}
{"compound": "CCCOc1ccc(F)cc1-c1cc(C(=O)Nc2ccc(F)cc2)[nH]n1", "inhibition": "20% (inactive)"}
{"compound": "COc1ccccc1/C=C/C=N/n1c(-c2ccc(Cl)cc2Cl)n[nH]c1=S", "inhibition": "-1.5% (inactive)"}
{"compound": "Cc1csc(NC(=O)CSc2nc(=O)cc(N)n2-c2ccc(F)cc2)n1", "inhibition": "-11% (inactive)"}
{"compound": "Fc1ccc2[nH]c3c(N4CCSCC4)ncnc3c2c1", "inhibition": "89.7% (active)"}
{"compound": "CC[C@H]1CN2CCc3cc(OC)c(OC)cc3[C@@H]2C[C@@H]1C[C@H]1NCCc2cc(OC)c(OC)cc21", "inhibition": "94.7% (active)"}
{"compound": "O=C(CN1CCN(C(=O)C2CCCO2)CC1)Nc1c(Cl)cccc1Cl", "note": "(configuration not stated)", "inhibition": "1.7% (inactive)"}
{"compound": "O=C(CSc1nnnn1-c1ccc2c(c1)CCC2)Nc1ccc2c(c1)OCCO2", "inhibition": "0.48% (inactive)"}
{"compound": "Cc1ncoc1C(=O)NCCC(c1ccccc1)c1ccccc1", "inhibition": "17.9% (inactive)"}
{"compound": "COc1c(C=O)c(CCN(C)C(=O)c2ccc(F)cc2)cc2c1OCO2", "inhibition": "-0.0815% (inactive)"}
{"compound": "COC(=O)Cc1ccc(OC(=O)C2CCN(S(=O)(=O)c3ccc(OC)c(OC)c3)CC2)cc1", "inhibition": "-15.3% (inactive)"}
{"compound": "Cc1ccsc1CNn1cnnc1SCc1ccccc1F", "inhibition": "5.38% (inactive)"}
{"compound": "COc1cc(F)ccc1-c1cc(C(=O)NCC2CCCCC2)[nH]n1", "inhibition": "-10.1% (inactive)"}
{"compound": "C[C@H](NC(=O)CC[C@H]1O[C@@H](n2ccc(=O)[nH]c2=O)[C@H](O)[C@@H]1O)c1cccc2ccccc12", "inhibition": "-13% (inactive)"}
{"compound": "CCOC(=O)c1c(C)[nH]c(C2=NNC(=NC(C)COC)SC2)c1C", "note": "(configuration not stated)", "inhibition": "-21.6% (inactive)"}
{"compound": "O=C(CCS(=O)(=O)c1ccccc1)Nc1nc2c(s1)CCCC2", "inhibition": "84.1% (active)"}
{"compound": "Cc1ccc(S(=O)(=O)/N=C(/NC(=S)Nc2c(C)n(C)n(-c3ccccc3)c2=O)c2ccccc2)cc1", "inhibition": "-6.62% (inactive)"}
{"compound": "N#Cc1c(-c2ccc(F)cc2)cc(C2CC2)nc1SCC(=O)c1cccs1", "inhibition": "-3.6% (inactive)"}
{"compound": "COc1cccc(CN(C)CC(=O)Nc2sc3c(c2C#N)CCC3)c1", "inhibition": "-22.6% (inactive)"}
{"compound": "Cc1ccc(CS(=O)(=O)c2ncc(Cl)c(C(=O)Nc3nnc(C)s3)n2)cc1", "inhibition": "98.8% (active)"}
{"compound": "Cc1cccc(N2CCN(C(c3ccccc3)c3nnnn3CC3CCCO3)CC2)c1C", "note": "(configuration not stated)", "inhibition": "20.4% (inactive)"}
{"compound": "COC(=O)c1c(NC(=O)c2ccc(S(=O)(=O)N3CCOCC3)cc2)sc2c1CCN(C(C)C)C2", "inhibition": "-14% (inactive)"}
{"compound": "Cc1ccccc1NC(=O)Cn1cc(C(=O)C2CC2)c2ccccc21", "inhibition": "8.79% (inactive)"}
{"compound": "O=C(Nc1ccc(Cl)c(C(F)(F)F)c1)C1Cc2c(-c3ccccc3Oc3ccccc3)ccnc2O1", "note": "(configuration not stated)", "inhibition": "17.7% (inactive)"}
{"compound": "CC(=O)Nc1ccc(SCC(=O)NC(=O)c2ccc(Cl)cc2)cc1", "inhibition": "5.11% (inactive)"}
{"compound": "Cc1ccc(S(=O)(=O)N(C)C)cc1NC(=O)C1Cc2ccccc2CN1C(=O)c1ccco1", "note": "(configuration not stated)", "inhibition": "-2.14% (inactive)"}
{"compound": "COc1cncc(-c2cnc3sc(NCCc4ccccn4)nn23)c1", "inhibition": "21.9% (inactive)"}
{"compound": "COc1ccc(C(c2nnnn2C2CCCC2)N2CCN(C/C=C/c3ccccc3)CC2)cc1", "note": "(configuration not stated)", "inhibition": "16.4% (inactive)"}
{"compound": "Cc1nnc(N/N=C/c2ccccn2)[nH]c1=O", "inhibition": "90.6% (active)"}
{"compound": "COc1ccccc1OCCNc1cc(N2CCOCC2)ccc1[N+](=O)[O-]", "inhibition": "40.1% (inactive)"}
{"compound": "Cn1c(=O)c2c(nc(OCc3cccnc3)n2Cc2ccccc2)n(C)c1=O", "inhibition": "30% (inactive)"}
{"compound": "COc1ccc(OC)c(Nc2nc(-c3ccc(O)c(O)c3)cs2)c1", "inhibition": "97.4% (active)"}
{"compound": "COc1ccc(S(=O)(=O)N2CCCCCC2)cc1NC(=O)Cc1ccc(OC)c(OC)c1", "inhibition": "6.94% (inactive)"}
{"compound": "O=C1CSC(c2ccc(Cl)cc2)N1", "note": "(configuration not stated)", "inhibition": "-10.9% (inactive)"}
{"compound": "C[C@H](C(=O)CC(=O)OC(C)(C)C)[C@H](O)c1ccc(C(F)(F)F)cc1", "inhibition": "-13.2% (inactive)"}
{"compound": "O=C(CSc1nc(O)c(Cc2ccccc2)c(=O)[nH]1)Nc1nc2c(s1)CCCC2", "inhibition": "8.82% (inactive)"}
{"compound": "O=C(CSc1c2c(nc3ccc(Cl)cc13)CCCC2)NCc1ccco1", "inhibition": "89.8% (active)"}
{"compound": "CCn1c(/C=C/c2ccc([N+](=O)[O-])o2)nc2ccccc2c1=O", "inhibition": "97.2% (active)"}
{"compound": "OCc1n[nH]c(CO)n1", "inhibition": "-14.1% (inactive)"}
{"compound": "COC(=O)CN1C(=O)C(C)(C)Oc2ccc(C(=O)Nc3cccc(OC)c3)cc21", "inhibition": "3.92% (inactive)"}
{"compound": "Cc1ccccc1C(=O)NC(=S)Nc1ccc(N2CCN(C(=O)c3ccccc3)CC2)cc1", "inhibition": "88.5% (active)"}
{"compound": "COc1cc(C(C)=O)ccc1OC(C)C(=O)Nc1ccc(S(=O)(=O)N2CCCC2)cc1", "note": "(configuration not stated)", "inhibition": "-9.75% (inactive)"}
{"compound": "Oc1c(CN2CCN(c3ccc(F)cc3)CC2)cc(Cl)c2cccnc12", "inhibition": "83.5% (active)"}
{"compound": "COc1ccccc1C(=O)NC(=S)Nc1ccc(N2CCOCC2)cc1", "inhibition": "-4.89% (inactive)"}
{"compound": "O=C(c1ccc(CS(=O)Cc2ccccc2Cl)o1)N1CCN(c2ccccc2)CC1", "note": "(configuration not stated)", "inhibition": "-5.18% (inactive)"}
{"compound": "CCn1nc(C)c(CNC(=O)C2CCC(=O)N(Cc3cccc(F)c3)C2)c1C", "note": "(configuration not stated)", "inhibition": "-6.25% (inactive)"}
{"compound": "CCCn1c(=S)[nH]c2ccc(C(F)(F)F)cc21", "inhibition": "-4.29% (inactive)"}
{"compound": "Nc1nonc1-n1nnc(C(=O)N/N=C/c2cc(Br)ccc2O)c1CSC1=NCCS1", "inhibition": "94% (active)"}
{"compound": "CCNC(=S)N1CCN(c2ncccn2)CC1", "inhibition": "-18.4% (inactive)"}
{"compound": "O=C1C(Cl)=C(Oc2ccccc2)C(=O)c2ccccc21", "inhibition": "96.1% (active)"}
{"compound": "COc1cc(SC)ccc1C(=O)NNC(=O)C1COc2ccccc2O1", "note": "(configuration not stated)", "inhibition": "4.8% (inactive)"}
{"compound": "COc1ccc(C(O)c2nc(-c3ccc4c(c3)OCO4)cs2)cc1", "note": "(configuration not stated)", "inhibition": "-17.7% (inactive)"}
{"compound": "Fc1cccc(Cc2c(-c3ccc(Cl)cc3)nc3ccc(Cl)cn23)c1", "inhibition": "-13.4% (inactive)"}
{"compound": "NS(=O)(=O)c1ccc(NC(=O)COC(=O)c2ccco2)cc1", "inhibition": "2.57% (inactive)"}
{"compound": "O=C(CCl)Nc1cccc(CP(=O)(c2ccccc2)c2ccccc2)c1", "inhibition": "-0.336% (inactive)"}
{"compound": "O=C(CSc1nc2ccccc2c(=O)n1CCCO)N1CCc2ccccc21", "inhibition": "3.09% (inactive)"}
{"compound": "COC(c1ccccc1)(c1ccccc1)C(Oc1nc(C)cc(C)n1)C(=O)O", "note": "(configuration not stated)", "inhibition": "5.7% (inactive)"}
{"compound": "C/C=C(/C)C(=O)OC1Cc2c(ccc3ccc(=O)oc23)OC1(C)C", "note": "(configuration not stated)", "inhibition": "17.3% (inactive)"}
{"compound": "CCN(CC)CCN(C(=O)c1ccc2c(c1)CCCC2)c1nc2c(OC)cccc2s1", "inhibition": "18.3% (inactive)"}
{"compound": "Cc1cccc(-n2ncc(Cl)c(Cl)c2=O)c1", "inhibition": "94.3% (active)"}
{"compound": "O=C(NCCc1ccccc1)c1cccc(NC(=O)c2ccccc2)c1", "inhibition": "-14.5% (inactive)"}
{"compound": "O=C(/C=C/Sc1ncn[nH]1)c1ccc(Cl)cc1", "inhibition": "97.7% (active)"}
{"compound": "Nc1nonc1-n1nnc(C(=O)N/N=C\\c2ccncc2)c1CN1CCCCC1", "inhibition": "10.4% (inactive)"}
{"compound": "COc1ccc(CCNC(=O)C(=O)NCC2CCNCC2)cc1OC", "inhibition": "-3.81% (inactive)"}
{"compound": "CC(C)(C)Nc1nc(-c2ccccn2)nc2ccccc12", "inhibition": "89.7% (active)"}
{"compound": "NC(c1ccccc1)c1csc(NC(=O)Nc2cccc(C(F)(F)F)c2)n1", "note": "(configuration not stated)", "inhibition": "23% (inactive)"}
{"compound": "CCOc1ccc(C(CCc2ccccc2)NC(=O)c2ccc(OC)c(OC)c2)cc1OCC", "note": "(configuration not stated)", "inhibition": "20% (inactive)"}
{"compound": "Cc1ccsc1C(=O)N[C@@H](C)c1nnc2ccccn12", "inhibition": "1.01% (inactive)"}
{"compound": "Cc1[nH]c2ccccc2c1-c1ccc(Cl)nn1", "inhibition": "-0.142% (inactive)"}
{"compound": "O=C1C=C(c2cc(C(F)(F)F)cc(C(F)(F)F)c2)C[C@@H](c2ccc3c(c2)OCO3)C1", "inhibition": "15% (inactive)"}
{"compound": "CC(C)C[C@H]1CNC(=S)N1C[C@H]1CCCN1C[C@H](Cc1ccc(O)cc1)N1C[C@H](Cc2ccc(O)cc2)N(CC2CCCCC2)C1=S", "inhibition": "9.03% (inactive)"}
{"compound": "COc1ccc(NC(=O)C2Cc3c(-c4cccc(NC(C)=O)c4)ccnc3O2)cc1OC", "note": "(configuration not stated)", "inhibition": "47.1% (inactive)"}
